Source: PubChem BioAssay (Broad Institute)
IDE exosite FP = exo-site inhibitors of human IDE, primary screen, biochemical, fluorescence anisotropy, probe displacement; AID 1259349, 2017; purified IDE, FL-6b probe fluorescence polarization; stronger effect = lower value; z-score at 20 µM; 6.3% of 17,000 active;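 active = z-score of -3 or lower, meaning strong loss of probe binding signal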;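 also: His-tagged human IDE residues 42-1019 made in E. coli with 30 nM FL-6b probe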
Target sequence (P14735 42-1019 limits assumed): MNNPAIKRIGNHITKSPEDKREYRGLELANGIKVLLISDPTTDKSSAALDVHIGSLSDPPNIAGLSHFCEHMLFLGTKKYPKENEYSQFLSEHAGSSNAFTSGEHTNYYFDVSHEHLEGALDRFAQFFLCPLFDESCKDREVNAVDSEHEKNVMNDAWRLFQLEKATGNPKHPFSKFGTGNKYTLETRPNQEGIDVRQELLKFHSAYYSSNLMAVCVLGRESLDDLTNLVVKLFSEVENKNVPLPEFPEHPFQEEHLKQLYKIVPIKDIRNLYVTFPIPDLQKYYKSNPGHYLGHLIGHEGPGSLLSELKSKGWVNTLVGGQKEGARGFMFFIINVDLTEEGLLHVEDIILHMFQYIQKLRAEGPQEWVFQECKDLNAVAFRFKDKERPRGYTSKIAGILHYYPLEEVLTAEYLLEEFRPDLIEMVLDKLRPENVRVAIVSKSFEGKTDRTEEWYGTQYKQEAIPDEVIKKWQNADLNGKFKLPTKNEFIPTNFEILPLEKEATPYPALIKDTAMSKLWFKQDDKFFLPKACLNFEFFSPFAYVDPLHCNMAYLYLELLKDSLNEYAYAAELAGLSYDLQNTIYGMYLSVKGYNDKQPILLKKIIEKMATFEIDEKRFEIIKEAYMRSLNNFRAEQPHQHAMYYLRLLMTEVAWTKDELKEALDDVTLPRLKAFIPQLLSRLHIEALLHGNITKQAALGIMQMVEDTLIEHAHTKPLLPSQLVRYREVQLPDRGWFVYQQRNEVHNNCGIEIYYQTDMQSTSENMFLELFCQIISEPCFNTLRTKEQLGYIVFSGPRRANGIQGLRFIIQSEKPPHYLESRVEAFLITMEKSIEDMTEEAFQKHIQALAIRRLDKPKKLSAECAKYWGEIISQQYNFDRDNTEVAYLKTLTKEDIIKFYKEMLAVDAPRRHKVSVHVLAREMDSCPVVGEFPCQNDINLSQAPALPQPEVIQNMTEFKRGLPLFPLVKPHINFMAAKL
The depositor's hits bear a star; ! = repeats disagree. This excerpt belongs to a sample that is enriched for hits.

SMILES	IDE exosite FP
COc1ccc(C#Cc2ccc([C@@H]3[C@@H](CO)N4CCCCN(C(=O)Nc5ccccc5)C[C@@H]34)cc2)cc1	2.07
CN1CCCCN2[C@H](CO)[C@H](c3ccc(C4=CCCC4)cc3)[C@H]2C1	3.5
C[C@H](CO)N1C[C@H](C)[C@@H](CN(C)C(=O)Nc2cccc3ccccc23)OCCCC[C@H](C)Oc2ccc(NC(=O)CCC(F)(F)F)cc2C1=O	0.77
O=C(C[C@H]1C=C[C@@H](NC(=O)Nc2ccccc2F)[C@@H](CO)O1)NCc1ccc(-c2ccccc2)cc1	0.281
O=C(CN1CCOCC1)N1CCCCN2[C@H](CO)[C@@H](c3ccc(C#Cc4ccccc4F)cc3)[C@H]2C1	-3.9*
O=C(C1CCCCC1)N1CC(=O)N2[C@@H](CO)[C@@H](c3ccc(C#Cc4cccc(F)c4)cc3)[C@@H]2C1	-4.53*
COCC(=O)N1CCCCN2[C@H](CO)[C@H](c3ccc(-c4ccc(C)cc4)cc3)[C@@H]2C1	1.92
Cc1ccccc1-c1ccc([C@@H]2[C@H]3CN(C(=O)c4ccncc4)CC(=O)N3[C@H]2CO)cc1	-13.6*
O=C(C1CCC1)N1CC(=O)N2[C@H](CO)[C@@H](c3ccc(-c4cccnc4)cc3)[C@@H]2C1	-1.92
Cc1ccccc1-c1ccccc1[C@@H]1[C@@H](C#N)N(C(=O)c2cccc(F)c2)[C@H]1CO	4.02
O=C(CC1CC1)N1CC(=O)N2[C@H](C1)[C@@H](c1ccc(-c3ccccc3)cc1)[C@@H]2CO	-8.94*
CCCC#Cc1ccc([C@@H]2[C@H]3CN(C(=O)NCCC)CC(=O)N3[C@H]2CO)cc1	1.59
O=C(C1CCC1)N1CC(=O)N2[C@@H](CO)[C@@H](c3ccc(-c4cccnc4)cc3)[C@@H]2C1	-0.575
O=C(c1ccncc1)N1CC(=O)N2[C@H](CO)[C@H](c3ccc(-c4ccccc4)cc3)[C@@H]2C1	2.16
CS(=O)(=O)N1CCCCN2[C@H](CO)[C@H](c3ccc(C#Cc4ccccn4)cc3)[C@@H]2C1	1.31
O=C(CC1CC1)N1CC[C@@H]2[C@@H](CO)Nc3ccc(-c4ccc(F)cc4)cc3[C@@H]21	1.79
Cc1noc(C)c1NC(=O)N[C@H]1C=C[C@@H](CC(=O)Nc2ccc(-c3ccccc3)cc2)O[C@H]1CO	-0.556
Cc1ccccc1-c1ccccc1[C@H]1[C@@H](C#N)N(C(=O)c2cccc(F)c2)[C@@H]1CO	0.886
O=C(c1ccc(F)cc1)N1C[C@@H]2N[C@H](C1)C2c1ccc(-c2cncnc2)cc1 (stereo not given in full)	3.28
C[C@@H]1CN([C@H](C)CO)C(=O)c2c(c3ccccc3n2C)-c2ccccc2CO[C@@H]1CN(C)C(=O)Nc1ccc2c(c1)OCO2	0.639
Cc1cccc(-c2ccc([C@@H]3[C@H]4CN(C(=O)c5ccc6c(c5)OCO6)CCCCN4[C@H]3CO)cc2)c1	1.52
CN(C)CC(=O)N1[C@H](C#N)[C@@H](c2ccc(/C=C/c3ccccc3)cc2)[C@H]1CO	-5.4*
O=C(C1CCOCC1)N1CC(=O)N2[C@H](C1)[C@@H](c1ccc(C#CC3CC3)cc1)[C@@H]2CO	-1.05
C[C@H]1CN([C@@H](C)CO)C(=O)c2c(c3ccccc3n2C)-c2ccccc2CO[C@@H]1CN(C)C(=O)[C@H](Cc1ccccc1)N(C)C	0.0215
CN1C(=O)c2cc(NC(=O)Cc3cccs3)ccc2OC[C@@H]2O[C@H](CC(=O)NCCCN3CCOCC3)CC[C@H]21	0.0604
SMILES	IDE exosite FP
COCC(=O)NC[C@H]1N[C@H](CO)[C@H]1c1ccc(-c2ccccc2F)cc1	-3.27*
CC(C)NC(=O)N1CC[C@@H]2[C@H]1c1cc(-c3ccc(F)cc3)ccc1N(C)[C@H]2CO	-0.0609
O=C(c1cccc(F)c1)N1CC(=O)N2[C@H](CO)[C@@H](c3ccc(-c4ccccc4F)cc3)[C@H]2C1	0.472
O=C1CN(Cc2ccc(F)cc2)C[C@H]2[C@H](c3ccc(-c4ccccc4)cc3)[C@@H](CO)N12	-2.68
Cc1ccccc1S(=O)(=O)N1CCCCN2[C@H](CO)[C@H](c3ccc(-c4cccnc4)cc3)[C@H]2C1	0.437
OC[C@@H]1[C@@H](c2ccc(-c3ccccc3)cc2)[C@@H]2CN(Cc3ccccn3)CCCCN12	-2.94
O=C(CC1CC1)N1CC(=O)N2[C@@H](CO)[C@H](c3ccc(-c4cccnc4)cc3)[C@@H]2C1	2.91
CCS(=O)(=O)N1[C@H](C#N)[C@@H](c2ccc(C#CCC3CCCC3)cc2)[C@@H]1CO	-0.867
COc1cccc(-c2ccc([C@H]3[C@@H](CO)N4CCCCN(C(=O)c5ccc(F)cc5)C[C@@H]34)cc2)c1	-0.66
COCC(=O)N1[C@H](CO)[C@H](c2ccccc2)C12CN(C(=O)c1ccccc1)C2	0.259
COc1cccc(CN2CC3(CN(C)C3)c3c(n(C)c4cc(OC)ccc34)[C@H]2CO)c1	0.283
COc1cccc(S(=O)(=O)N2CCCCN3[C@H](C2)[C@@H](c2ccc(C#CC(C)C)cc2)[C@@H]3CO)c1	2.33
O=C(C1CCOCC1)N1CC(=O)N2[C@H](CO)[C@@H](c3ccc(-c4ccccc4F)cc3)[C@H]2C1	2.89
CN1CCCCN2[C@@H](CO)[C@H](c3ccc(C#Cc4ccccc4F)cc3)[C@@H]2C1	-4.4*
O=C(CC1CC1)N1CC(=O)N2[C@H](C1)[C@H](c1ccc(-c3ccccc3)cc1)[C@@H]2CO	-5.09*
CC=Cc1ccc2n(c1=O)C[C@@H]1[C@@H](CO)[C@H](C(=O)N[C@@H](C)c3ccccc3)N(C(=O)c3ccccn3)[C@H]21 (mixture of isomers)	0.309
O=C(C1CCC1)N1CC(=O)N2[C@H](CO)[C@H](c3ccc(-c4cccnc4)cc3)[C@H]2C1	-2.06
O=C(C1CCOCC1)N1CC(=O)N2[C@H](C1)[C@@H](c1ccc(-c3ccccc3F)cc1)[C@@H]2CO	-8.97*
O=S(=O)(c1ccccc1F)N1CCCCN2[C@H](CO)[C@H](c3ccc(-c4cccnc4)cc3)[C@@H]2C1	0.542
O=C(c1cnccn1)N1CC(=O)N2[C@@H](CO)[C@H](c3ccc(C#CCc4ccccc4)cc3)[C@@H]2C1	0.701
COc1cccc(NC(=O)C[C@@H]2CC[C@@H]3[C@@H](COc4ccc(NC(=O)C5CC5)cc4C(=O)N3C)O2)c1	0.00114
C/C=C/c1ccc([C@H]2[C@@H](CO)N(CCC(F)(F)F)C23CN(C(=O)CC2CC2)C3)cc1	0.171
N#Cc1cccc(-c2ccc(C3[C@H]4CNC[C@@H]3N4S(=O)(=O)c3ccccc3F)cc2)c1 (stereo not given in full)	4.26
Cc1cccc(S(=O)(=O)N2CCCCN3[C@H](C2)[C@H](c2ccc(-c4cccnc4)cc2)[C@@H]3CO)c1	1.61
C[C@H](CO)N1C[C@H](C)[C@@H](CN(C)S(=O)(=O)c2ccccc2F)Oc2ncc(/C=C/c3ccccc3)cc2C1=O	0.418
Cc1noc(C)c1C(=O)N(C)C[C@H]1OCc2ccccc2-c2ccccc2C(=O)N([C@@H](C)CO)C[C@@H]1C	0.0215
CC(C)NC(=O)N1CC(=O)N2[C@@H](CO)[C@@H](c3ccc(C#CCN(C)C)cc3)[C@@H]2C1	2.43
COc1cccc(-c2ccc([C@H]3[C@@H](CO)N4C(=O)CN(C(=O)C5CC5)C[C@@H]34)cc2)c1	-6.51*
O=S(=O)(c1ccc(F)cc1)N1CCCCN2[C@H](C1)[C@H](c1ccc(C#CC3CC3)cc1)[C@@H]2CO	0.408
